Assay results from article PMC9574860, “Chemical Toolkit for PARK7: Potent, Selective, and High-Throughput” (Journal of Medicinal Chemistry, 2022).
The campaign covered roughly 7,900 compounds. About 400 (5.1%) showed an effect of 50% or more. The full list was thinned out, with strong results kept by preference.

target: Parkinson's disease protein 7 (PARK7/DJ1) (human, UniProt Q99497); assay: primary screen, percent inhibition; read as competition with a fluorescent probe by fluorescence polarization; higher = more effect of the substance; conditions: 100 µM
Sequence (Q99497 whole entry, looked up, the tested form may be a part): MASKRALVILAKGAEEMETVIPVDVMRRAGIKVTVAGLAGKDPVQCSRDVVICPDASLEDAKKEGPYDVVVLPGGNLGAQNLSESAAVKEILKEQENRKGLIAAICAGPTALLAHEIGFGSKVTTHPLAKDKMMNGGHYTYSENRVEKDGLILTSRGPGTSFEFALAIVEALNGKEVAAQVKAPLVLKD
Procedure, shortened: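 Fluorescence-polarization probe displacement (JYQ-107, 20 nM final, 2 h) after 2 h preincubation of PARK7 (0.2 μM final) with each fragment at 100 μM final. Read-out ex/em 480/520 nm; remaining activity derived from FP signal loss relative to reference controls.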

| Compound | Inhibition % |
| --- | --- |
| COc1cc(C=C(C#N)C(N)=O)cc(Cl)c1OC(C)C | 7.72% |
| C=CC(=O)N1CCOC(c2ccccc2)C1 (stereo not shown) | 4.98% |
| O=S(=O)(F)c1ccc(Nc2ccc(F)cc2)nc1 | 2.34% |
| Nc1ncnc2c1ncn2CCCCl | 2.3% |
| O=C(CCl)NC(=O)c1ccc(OC(F)F)cc1 | 28.9% |
| COC(=O)c1ccc(C)c(NC(=O)CCl)c1 | 3.25% |
| Cc1cc(B2OC(C)(C)C(C)(C)O2)ccc1N | 8.63% |
| NS(=O)(=O)c1cccc(NC(=O)Oc2ccccc2)c1 | 4.87% |
| O=C(CCl)NCC#Cc1cccc(C(F)(F)F)c1 | 6.88% |
| C=CC(=O)Nc1cc(F)ccc1C | 3.57% |
| O=C(CCl)c1ccc(O)cc1O | 81.9% |
| CC1(C)OB(c2cncc(NS(=O)(=O)c3ccccc3)c2)OC1(C)C | 8.59% |
| CC1=NOC(=O)C1CCC(=O)O (stereo not shown) | 8.64% |
| C=CC(=O)NC1C2Cc3ccccc3C21 (stereo not shown) | 11.1% |
| O=C(CCl)NN(c1ccccc1)c1ccccc1 | 10.3% |
| O=C(CCCl)Nc1ccccc1F | 6.72% |
| CCOc1ccc(S(=O)(=O)n2nc(C)cc2C)cc1 | 3.86% |
| O=C(O)CC1OB(O)c2ccccc21 (stereo not shown) | 0.686% |
| Cc1cc(NS(=O)(=O)C=Cc2ccccc2)ccn1 | 29.4% |
| CCc1ccc(B2OC(C)(C)C(C)(C)O2)n1C(=O)OC(C)(C)C | 5.89% |
| Cc1ccc(C=CC(=O)N2CC(=O)Nc3ccccc32)o1 | 15.2% |
| O=C(CCl)N1CCN(c2ncccn2)CC1 | 91.6% |
| CC(=O)Nc1ccc(OC(=O)N(C)C)cc1 | 10.8% |
| Cc1nonc1C(=O)CCl | 97.9% |
| CC(C)c1nc(C(C)Nc2ccc(C#N)nc2)cs1 (stereo not shown) | 3.63% |
| Nc1cncc(S(=O)(=O)F)c1 | 95.6% |

| Compound | Inhibition % |
| --- | --- |
| O=C1CCc2cc(C(=O)CCl)c(F)cc2N1 | 1.18% |
| C=CC(=O)N1CCC2(CCOCC2)CC1 | 5.66% |
| COc1ccc(CS(=O)(=O)F)cc1 | 88.4% |
| Cc1nnc(CN(C#N)c2ccc(F)c(Cl)c2)o1 | 5.26% |
| O=C(CCl)N1CCCC1=O | 79.2% |
| COCc1ncsc1C(=O)Nc1cccc(S(=O)(=O)F)c1 | 8.52% |
| CNC(=O)c1cc(C(=O)CCl)cn1C | 5.61% |
| COc1ccc(NS(=O)(=O)c2ccc(S(=O)(=O)F)cc2)cn1 | 100% |
| O=C(CCl)Nc1cccc(Oc2ccccc2)c1 | 55.6% |
| COc1cc(S(=O)(=O)F)ccc1O | 17.3% |
| NC(=O)COc1ccc(C(=O)CCl)cc1 | 5.31% |
| Cc1nn(C)c(Cl)c1C=CC(=O)N1CCC(N)C1.Cl (stereo not shown) | 17.1% |
| Cc1cc(F)ccc1OS(=O)(=O)c1cnn(C)c1 | 9.05% |
| CN1C(=O)C(C#N)=C(N)C12CCCC2 | 9% |
| O=c1onc(-c2ccccc2)n1Cc1ccncc1 | 1.3% |
| FC(F)(F)c1cccc(C2CO2)c1 (stereo not shown) | 2.09% |
| CN(C)C(=O)c1ccc(NC(=O)CCl)cc1 | 44.1% |
| Clc1ccccc1COCC1CO1 (stereo not shown) | 9.97% |
| O=C(Cc1ccc(S(=O)(=O)F)cc1)NC1CCCC1 | 2.81% |
| C=CC(=O)N1CCN(c2ccc(C)o2)C(=O)C1 | 5.39% |
| CC1C(=O)Nc2ccc(C(=O)CCl)cc21 (stereo not shown) | 85.9% |
| O=S(=O)(F)c1cccc(CO)c1 | 96.8% |
| Sc1nncc2ccccc12 | 8.48% |
| O=C(C=CC1=CCCC1)N1CCCC(N2CCNC2=O)C1 (stereo not shown) | 28% |
| C=CC(=O)NCC1(C)OCCc2sccc21 (stereo not shown) | 16.4% |
| Cn1c(=O)c2c(nc(Cl)n2CCS(=O)(=O)F)n(C)c1=O | 3.18% |

| Compound | Inhibition % |
| --- | --- |
| Cn1ncc(C(=O)Nc2cccc(S(=O)(=O)F)c2)c1C#N | 4.68% |
| C=CC(=O)NCc1nc2c(s1)COCC2 | 5.36% |
| CN(C)C(=O)Sc1cnc2nccn2c1 | 3.18% |
| O=C(c1cccs1)N1CCC(CS(=O)(=O)F)C1 (stereo not shown) | 97.1% |
| Cc1ccc2cccc(OC(=O)N(C)C)c2n1 | 5.34% |
| COC(C)c1cccc(NC(=O)c2cccnc2S)c1 (stereo not shown) | 4.97% |
| O=C(c1ccccc1)N1CCC(CCl)C1 (stereo not shown) | 2.86% |
| O=C(CCl)Nc1cccc(S(=O)(=O)N=C2CCCN2)c1 | 18.3% |
| N#Cc1nc(F)ccc1O | 55.2% |
| COc1cc(CO)ccc1B1OC(C)(C)C(C)(C)O1 | 4.39% |
| c1ccc(N2CCN(CC3OCCO3)CC2)cc1 | 5.86% |
| O=C(O)c1cc(S(=O)(=O)F)cs1 | 90% |
| O=C1OCCC1N1CCN(C(=O)c2cccc(F)c2)CC1 (stereo not shown) | 8.98% |
| CC(=O)NCCc1ccc(C(=O)CCl)cc1F | 81.3% |
| CN(C)CCOc1ccccc1B1OC(C)(C)C(C)(C)O1 | 6.97% |
| COCC1(C(=O)Nc2cccc(S(=O)(=O)F)c2)CCCC1 | 94.3% |
| O=C(CCl)Nc1ccc(Cl)cc1C(=O)O | 52.4% |
| C=CC(=O)NC1CCCN(c2ncccn2)C1 (stereo not shown) | 4.88% |
| NC(=O)c1ccccc1NC(=O)CCl | 0.06% |
| CCC1(c2ccccc2)NC(=O)N(NC(=O)CCl)C1=O (stereo not shown) | 6.48% |
| Cc1nc(-c2ccco2)nc(S)c1C(=O)O | 1.46% |
| CC(=O)NCc1ccc(S(=O)(=O)NC(=O)CCl)cc1 | 3.06% |
| CC(c1ccsc1)N1CCN(c2ccc(C#N)nc2)CC1 (stereo not shown) | 7.22% |
| Cc1csc(N(C(=O)CCl)c2ccccc2)n1 | 87.3% |
| O=C(c1ccccc1)N1CC(S(=O)(=O)F)C1 | 35.6% |
| O=C(CN1C(=O)CCC1=O)Nc1cccc(Cl)c1 | 7.52% |

| Compound | Inhibition % |
| --- | --- |
| COc1ccc(-c2nc(C#N)c(N3CCCC3)o2)cc1 | 5.17% |
| O=C1OCCC1Sc1ncnc2ccsc12 (stereo not shown) | 3.13% |
| O=S(=O)(F)c1cccc(Br)c1 | 16.4% |
| O=C(CCl)c1ccc(F)cc1F | 18.5% |
| CC(c1ccc(F)cc1)N(C)C(=O)Cn1cnc(C#N)n1 (stereo not shown) | 11.3% |
| CNC(=O)C(NC(=O)CCl)c1ccccc1 (stereo not shown) | 8.83% |
| CNC(=O)n1ccnc1 | 75.1% |
| O=C(NCC1CCCC1)n1ccnc1 | 40.7% |
| C=CC(=O)N(C)C1CCCc2cccnc21 (stereo not shown) | 7.75% |
| C=CC(=O)NC(C)c1c(C)nn(CC(F)(F)F)c1C (stereo not shown) | 4.48% |
| COCC(C)NS(=O)(=O)C=Cc1ccc(Cl)cc1 (stereo not shown) | 13.7% |
| CS(=O)(=O)c1ccc(OCCCl)cc1 | 4.09% |
| Cc1[nH]c(C#N)cc1C(=O)O | 6.7% |
| N#Cc1ccc(N2CCc3sccc3C2)cn1 | 27.1% |
| Cn1cc(C(=O)O)c(CCCCl)n1 | 6.81% |
| CC(c1ccc(F)cc1)N(C)C(=O)CCl (stereo not shown) | 96.3% |
| CC(=O)Nc1nn(C)cc1S(=O)(=O)F | 14.8% |
| Cc1nn(C)c(C)c1C1CCCN1C1CCOC1=O (stereo not shown) | 4.25% |
| COc1ccccc1CCNC(=O)CCl | 15.8% |
| O=c1[nH]nc(S)n2cccc12 | 26.7% |
| O=C(CCl)N1CCOC(c2ccc(F)cc2)C1 (stereo not shown) | 95.3% |
| CC1(C)CC(OS(C)(=O)=O)CCO1 (stereo not shown) | 8.17% |
| C=CC(=O)NCC1CCC2(CCC2)CO1 (stereo not shown) | 5.32% |
| CCC1(C(=O)Nc2cccc(S(=O)(=O)F)c2)CCC1 | 93.8% |
| CN(Cc1ccc(Cl)cc1)C(=O)CCl | 48.5% |
| O=S(=O)(C=Cc1ccc(Cl)cc1)NCC1CCCO1 (stereo not shown) | 6.48% |

| Compound | Inhibition % |
| --- | --- |
| N#Cc1nc(-c2ccc(Cl)c(Cl)c2)oc1N | 5.93% |
| O=S(=O)(F)c1ccc(Cl)c(S(=O)(=O)F)c1 | -3.28% |
| C=CC(=O)Nc1ccc2c(c1)CCC(C)(C)O2 | 6.26% |
| Cl.ClCCN1CC2CCC(C1)O2 | 3.05% |
| Cc1ncsc1C=C(C#N)C(=O)NCCc1ccccc1 | 6.72% |
| O=C(c1ccc(S)nc1)N1CCCC1 | 40.7% |
| CN(C)c1ccc(NS(=O)(=O)C=Cc2ccccc2)cn1 | 69.9% |
| O=C(CCl)NCc1ccc(N2CCCC2)cc1 | 0.611% |
| O=C1OCCC1Sc1nnc(-c2cccs2)o1 (stereo not shown) | 21.8% |
| O=S(=O)(F)c1ccc(Cn2cnc(Br)n2)cc1 | 12.6% |
| O=C(C1CCOCC1)N1CCCC(CS(=O)(=O)F)C1 (stereo not shown) | 55.9% |
| O=C(CCCl)Nc1ccc(Cl)cc1 | 9.16% |
| O=C(CCl)NC1CCN(C(=O)CCc2ccccc2)CC1 | 11.9% |
| O=C1SCCN1CC(=O)N1CCCc2ccccc21 | 7.03% |
| Cn1c(SC2CCOC2=O)nc2ccccc21 (stereo not shown) | 12% |
| C=CC(=O)NC1COc2cc(F)cc(F)c21 (stereo not shown) | 3.21% |
| CC1CC(N2CCCCC2Cn2cncn2)C(=O)O1 (stereo not shown) | 1.57% |
| CN(Cc1cccc(Cl)c1)C(=O)CCl | 49.6% |
| O=C1OCCC1Sc1nnc(-c2ccncc2)o1 (stereo not shown) | 6.02% |
| O=C(CCl)NC(=O)Nc1ccc(Br)cc1 | 23.3% |
| C=CC(=O)N(Cc1nc(-c2cccnc2)no1)C(C)C | 22.6% |
| CN(CC(=O)Nc1cccc(Cl)c1)C(=O)CCl | 93.8% |
| O=S1(=O)C=CC(O)C1 (stereo not shown) | 4.75% |
